Reference: the supplement of paper PMC8728848
Many of the other results were omitted from the sample, so the strongest signals are more common in it than they were.

Assays:
Assay in all cases: glycan array binding signal (z-score within array); higher = stronger binding
Conditions in all cases: glycan notation: IUPAC condensed, linker removed
[1] = target: GlcNAc(b1-3)Gal(b1-4)GlcNAc(b1-3)Gal(b1-4)GlcNAc
In short: (§1)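 Glycan array data came from 3228 arrays in the Consortium for Functional Glycomics database, and only arrays with an available protein sequence were kept. Glycan names were put into IUPAC-condensed notation, and columns mapping to the same glycan were averaged. The binding signal is a within-array Z-score, averaged across arrays of one protein sequence run at different concentrations or buffers and across linkers. A negative Z-score can be read as non-binding.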

[2] = target: GlcNAc(b1-3)Gal(b1-4)GlcNAc(b1-3)Gal(b1-4)GlcNAc(b1-2)Man(a1-3)[GlcNAc(b1-3)Gal(b1-4)GlcNAc(b1-3)Gal(b1-4)GlcNAc(b1-2)Man(a1-6)]Man(b1-4)GlcNAc(b1-4)GlcNAc
In short: as §1

[3] = target: GlcNAc(b1-3)Gal(b1-4)GlcNAc(b1-3)Gal(b1-4)GlcNAc(b1-3)Gal(b1-4)GlcNAc(b1-2)Man(a1-3)[GlcNAc(b1-3)Gal(b1-4)GlcNAc(b1-3)Gal(b1-4)GlcNAc(b1-3)Gal(b1-4)GlcNAc(b1-2)Man(a1-6)]Man(b1-4)GlcNAc(b1-4)[Fuc(a1-6)]GlcNAc
In short: as §1

[4] = target: GlcNAc(b1-3)Gal(b1-4)GlcNAc(b1-3)Gal(b1-4)GlcNAc(b1-3)Gal(b1-4)GlcNAc(b1-3)Gal(b1-4)GlcNAc(b1-2)Man(a1-3)[GlcNAc(b1-3)Gal(b1-4)GlcNAc(b1-3)Gal(b1-4)GlcNAc(b1-3)Gal(b1-4)GlcNAc(b1-3)Gal(b1-4)GlcNAc(b1-2)Man(a1-6)]Man(b1-4)GlcNAc(b1-4)GlcNAc
In short: as §1

[5] = target: GlcNAc(b1-3)Gal(b1-4)GlcNAc(b1-3)Gal(b1-4)GlcNAc(b1-3)Gal(b1-4)GlcNAc(b1-3)Gal(b1-4)GlcNAc(b1-2)[GlcNAc(b1-3)Gal(b1-4)GlcNAc(b1-3)Gal(b1-4)GlcNAc(b1-3)Gal(b1-4)GlcNAc(b1-3)Gal(b1-4)GlcNAc(b1-6)]Man(a1-6)[GlcNAc(b1-3)Gal(b1-4)GlcNAc(b1-3)Gal(b1-4)GlcNAc(b1-3)Gal(b1-4)GlcNAc(b1-3)Gal(b1-4)GlcNAc(b1-2)Man(a1-3)]Man(b1-4)GlcNAc(b1-4)[Fuc(a1-6)]GlcNAc
In short: as §1

[6] = target: GlcNAc(b1-3)Gal(b1-4)GlcNAc(b1-6)[Gal(b1-3)]GalNAc
In short: as §1

GlcNAc(b1-3)Man = target: GlcNAc(b1-3)Man
In short: as §1

Kdn(a2-6)Gal(b1-4)GlcNAc = target: Kdn(a2-6)Gal(b1-4)GlcNAc
In short: as §1

[7] = target: Man(a1-3)[Man(a1-6)]Man(a1-6)[Man(a1-3)]Man(b1-4)GlcNAc(b1-4)GlcNAc
In short: as §1

Man(b1-4)GlcNAc = target: Man(b1-4)GlcNAc
In short: as §1

Neu5Ac(a2-3)Gal = target: Neu5Ac(a2-3)Gal
In short: as §1

[8] = target: Neu5Ac(a2-3)Gal(b1-3)GlcNAc(b1-2)Man(a1-3)[GlcNAc(b1-4)][Neu5Ac(a2-3)Gal(b1-3)GlcNAc(b1-2)Man(a1-6)]Man(b1-4)GlcNAc(b1-4)GlcNAc
In short: as §1

[9] = target: Neu5Ac(a2-3)Gal(b1-3)GlcNAc(b1-2)[Neu5Ac(a2-3)Gal(b1-3)GlcNAc(b1-4)]Man(a1-6)[Neu5Ac(a2-3)Gal(b1-3)GlcNAc(b1-2)Man(a1-3)]Man(b1-4)GlcNAc(b1-4)GlcNAc
In short: as §1

[10] = target: Neu5Ac(a2-3)Gal(b1-3)GlcNAc(b1-3)Gal(b1-4)GlcNAc
In short: as §1

[11] = target: Neu5Ac(a2-3)Gal(b1-3)GlcNAc6S
In short: as §1

[12] = target: Neu5Ac(a2-3)Gal(b1-3)[Fuc(a1-4)]GlcNAc
In short: as §1

[13] = target: Neu5Ac(a2-3)Gal(b1-3)[Neu5Ac(a2-6)]GlcNAc(b1-3)[Fuc(a1-3)[Gal(b1-4)]GlcNAc(b1-6)]Gal(b1-4)Glc
In short: as §1

[14] = target: Neu5Ac(a2-3)Gal(b1-4)GlcNAc(b1-2)Man(a1-3)[Neu5Ac(a2-3)Gal(b1-4)GlcNAc(b1-2)Man(a1-6)]Man(b1-4)GlcNAc(b1-4)[Fuc(a1-6)]GlcNAc
In short: as §1

[15] = target: Neu5Ac(a2-3)Gal(b1-4)GlcNAc(b1-3)Gal(b1-4)GlcNAc(b1-3)[Neu5Ac(a2-3)Gal(b1-4)GlcNAc(b1-3)Gal(b1-4)GlcNAc(b1-6)]GalNAc
In short: as §1

[16] = target: Neu5Ac(a2-3)Gal(b1-4)GlcNAc(b1-6)[Neu5Ac(a2-3)Gal(b1-3)]GalNAc
In short: as §1

[17] = target: Neu5Ac(a2-3)Gal(b1-4)GlcNAc6S
In short: as §1

[18] = target: Neu5Ac(a2-3)Gal(b1-4)[Fuc(a1-3)]GlcNAc(b1-3)Gal(b1-4)GlcNAc
In short: as §1

Neu5Ac(a2-3)GalNAc = target: Neu5Ac(a2-3)GalNAc
In short: as §1

[19] = target: Neu5Ac(a2-3)[GalNAc(b1-4)]Gal(b1-4)Glc
In short: as §1

[20] = target: Neu5Ac(a2-6)Gal(b1-4)GlcNAc(b1-2)Man
In short: as §1

[21] = target: Neu5Ac(a2-6)Gal(b1-4)GlcNAc(b1-2)[Neu5Ac(a2-6)Gal(b1-4)GlcNAc(b1-6)]Man(a1-6)[Neu5Ac(a2-6)Gal(b1-4)GlcNAc(b1-2)Man(a1-3)][GlcNAc(b1-4)]Man(b1-4)GlcNAc(b1-4)GlcNAc
In short: as §1

[22] = target: Neu5Ac(a2-6)Gal(b1-4)GlcNAc(b1-3)Gal(b1-4)GlcNAc(b1-6)[Gal(b1-3)]GalNAc
In short: as §1

[23] = target: Neu5Ac(a2-6)Gal(b1-4)GlcNAc(b1-3)GalNAc
In short: as §1

[24] = target: Neu5Ac(a2-6)Gal(b1-4)GlcNAc(b1-3)[Neu5Ac(a2-6)Gal(b1-4)GlcNAc(b1-6)]GalNAc
In short: as §1

[25] = target: Neu5Ac(a2-6)Gal(b1-4)GlcNAc(b1-6)[Gal(b1-3)]GalNAc
In short: as §1

[26] = target: Neu5Ac(a2-6)Gal(b1-4)GlcNAc6S
In short: as §1

[27] = target: Neu5Ac(a2-6)GalNAc(b1-4)GlcNAc
In short: as §1

[28] = target: Neu5Ac(a2-6)GlcNAc(b1-4)GlcNAc
In short: as §1

[29] = target: Neu5Ac(a2-8)Neu5Ac(a2-3)Gal(b1-3)GalNAc(b1-4)[Neu5Ac(a2-8)Neu5Ac(a2-3)]Gal(b1-4)Glc
In short: as §1

[30] = target: Neu5Ac(a2-8)Neu5Ac(a2-3)Gal(b1-4)GlcNAc
In short: as §1

[31] = target: Neu5Ac(a2-8)Neu5Ac(a2-8)Neu5Ac(a2-3)[GalNAc(b1-4)]Gal(b1-4)Glc
In short: as §1

B1: ArathEULS3 TAP (Arabidopsis thaliana) (protein)
chain: IDENLYFQGGSMDEKTTGWRGGHVVEGLAGELEQLRARLEHHPQGQREPGGGGSLEITSLYKKAGFMEHHHQHHRHHQRDDGEDDRQSFGVPPPHVDAPPQPHGLYQSQPHFDPYAPTPQAPAPYRSETQFEPHAPPPYRSEPYFETPAPPPSFGHVSHVGHQSPNESYPPEHHRYGGYQQPSNSLLESHGDHSGVTHVAHHSSNQPQSSSGVYHKPDENRLPDNLAGLAGRATVKVYSKAEPNYNLTIRDGKVILAPADPSDEAQHWYKDEKYSTKVKDADGHPCFALVNKATGEAMKHSVGATHPVHLIRYVPDKLDESVLWTESKDFGDGYRTIRMVNNTRLNVDAYHGDSKSGGVRDGTTIVLWDWNKGDNQLWKIFPF
- glycan array binding signal (z-score) [1]: 0.442
- glycan array binding signal (z-score) [2]: 2.26
- glycan array binding signal (z-score) [3]: 2.42
- glycan array binding signal (z-score) [4]: 0.229
- glycan array binding signal (z-score) [5]: 3.16
- glycan array binding signal (z-score) [6]: -0.045
- glycan array binding signal (z-score) (GlcNAc(b1-3)Man): 0.29
- glycan array binding signal (z-score) (Kdn(a2-6)Gal(b1-4)GlcNAc): 0.575
- glycan array binding signal (z-score) [7]: 3.03
- glycan array binding signal (z-score) (Man(b1-4)GlcNAc): -0.658
- glycan array binding signal (z-score) (Neu5Ac(a2-3)Gal): -1.33
- glycan array binding signal (z-score) [8]: -1.32
- glycan array binding signal (z-score) [9]: 1.77
- glycan array binding signal (z-score) [10]: -0.43
- glycan array binding signal (z-score) [11]: 0.337
- glycan array binding signal (z-score) [12]: 0.016
- glycan array binding signal (z-score) [13]: 2.31
- glycan array binding signal (z-score) [14]: -0.12
- glycan array binding signal (z-score) [15]: 0.575
- glycan array binding signal (z-score) [16]: -1.05
- glycan array binding signal (z-score) [17]: -0.296
- glycan array binding signal (z-score) [18]: 2.91
- glycan array binding signal (z-score) (Neu5Ac(a2-3)GalNAc): 0.618
- glycan array binding signal (z-score) [19]: 0.447
- glycan array binding signal (z-score) [20]: 0.021
- glycan array binding signal (z-score) [21]: -0.647
- glycan array binding signal (z-score) [22]: -0.634
- glycan array binding signal (z-score) [23]: 0.12
- glycan array binding signal (z-score) [24]: 0.364
- glycan array binding signal (z-score) [25]: 0.429
- glycan array binding signal (z-score) [26]: -0.553
- glycan array binding signal (z-score) [27]: 0.004
- glycan array binding signal (z-score) [28]: 1.18
- glycan array binding signal (z-score) [29]: 2.9
- glycan array binding signal (z-score) [30]: -0.433
- glycan array binding signal (z-score) [31]: -0.112
